What all share (assay): NCI-60 one-dose screen, 48 h (100 = growth as untreated, 0 = no growth, -100 = all killed)
The test system of one assay is T-47D breast. As to conditions: 10 µM unless noted.
Another assay deals with BT-549 breast. The conditions noted are these: 10 µM unless noted.
A further assay has as its system MDA-MB-435 melanoma. The conditions noted are these: 10 µM unless noted.
Another assay deals with SW-620 colon. As to conditions: 10 µM unless noted.
A further assay has as its system MCF7 breast.
The test system of a further assay is HCT-116 colon. As to conditions: 10 µM unless noted.
A further assay concerns HCC-2998 colon. The conditions noted are these: 10 µM unless noted.
Another assay concerns KM12 colon. The conditions noted are these: 10 µM unless noted.

Structures are written as SMILES. Several values for one entry are separate records, joined by “and”; a condition that tells them apart may be missing. Equal entries are not always repeated. Compounds without any hit were thinned out: in the full panel of roughly 83,000, 20% have a hit.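 Assay: single dose, 48 h. Readout: percent growth (0 = no net growth; negative = cell death). Active: <10.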 Values without a mark were called inactive. Activity calls are given as the source filed them.

Take `COC(=O)c1nc(=S)[nH]c(C(=O)OC)c1C(=O)c1ccc2ccccc2c1`: the growth in the assay on T-47D breast is 86.5%; in the assay on BT-549 breast it was 131%; in the assay with MDA-MB-435 melanoma it was 104%; in the assay with SW-620 colon, 101%; in the assay on MCF7 breast (10 µM) it was 94.4%; in the assay with HCT-116 colon, 107%. Moreover, the growth in the assay with HCC-2998 colon was 113%; in the assay on KM12 colon it was 107%.
With `O=C(O)C1C2CC3C(OC(=O)C31)C2Br` (centres undefined), the growth is 98.7% and 96% in the assay on T-47D breast; 99.4% and 93.2% in the assay on BT-549 breast; 109% and 95.4% with MDA-MB-435 melanoma; 94.7% and 94.8% in the assay on SW-620 colon; 88.7% and 93.8% in the assay with MCF7 breast (10 µM); 94.1% and 101% with HCT-116 colon. Also, the growth in the assay with KM12 colon is 108% and 106%.
In the case of `N#CSCc1c(Cl)cccc1Cl`, the growth in the assay on T-47D breast is 79.9%; with BT-549 breast, 88.4%; in the assay on MDA-MB-435 melanoma it was 29.6%; in the assay on MCF7 breast (10 µM), 33.3%; in the assay with HCT-116 colon, 4.1% (active); with HCC-2998 colon, 70%. Besides, the growth with KM12 colon is 48.1%.
As to `COC(=O)c1nc(=S)[nH]c(C(=O)OC)c1C(=O)c1ccccn1`, the growth is 51.5% with T-47D breast; 50.3% in the assay with BT-549 breast; 33.3% with MDA-MB-435 melanoma; 14.6% in the assay on MCF7 breast (10 µM); 17.9% in the assay on HCT-116 colon; 45.3% in the assay on HCC-2998 colon. Moreover, the growth with KM12 colon is 24.6%.
In the case of `Oc1c(Cl)cc(Cl)c2cccnc12`, the growth with T-47D breast was 52.4% and 43.4%; with BT-549 breast, 53.1% and 40.3%; in the assay with MDA-MB-435 melanoma, 63.1% and 54.3%; in the assay with SW-620 colon it was 54.9% and 57.5%; in the assay with MCF7 breast (10 µM), 50.8% and 29.1%; in the assay on HCT-116 colon, 40.6% and 25.6%. In the assay on KM12 colon, the growth was 54.2% and 52.3%.
`Cc1cc(C(C)(CC(C)C)c2ccc(O)c(C)c2)ccc1O`: the growth with T-47D breast was 86.8%; with BT-549 breast, 109%; in the assay with MDA-MB-435 melanoma, 94.1%; in the assay on SW-620 colon it was 117%; with MCF7 breast (10 µM) it was 115%; in the assay with HCT-116 colon, 93.9%. The values for the growth with HCC-2998 colon and in the assay on KM12 colon were 103% and 107%, respectively.
Take `N#CSCC(=O)c1ccc(Cl)cc1`: the growth was 71.4% with T-47D breast; 43.7% in the assay on BT-549 breast; 15.8% with MDA-MB-435 melanoma; 22.7% with SW-620 colon; 10.7% in the assay on MCF7 breast (10 µM); -16.3% (active) in the assay with HCT-116 colon. Also, the growth with KM12 colon was 14.7%.
Regarding `c1ccc2c(c1)Nc1cc3ccccc3cc1N2`, the growth with T-47D breast was 24.9%; in the assay on BT-549 breast, 33%; with MDA-MB-435 melanoma, -16.7% (active); with SW-620 colon, 18.8%; with MCF7 breast (10 µM), 2.88% (active); in the assay with HCT-116 colon, 26.4%. In addition, the growth with KM12 colon is 44.2%.
Consider `CCN1/C(=C\c2cc[n+](CC)c3ccccc23)C=Cc2ccccc21`, for which the growth with T-47D breast is 2.9% (active); in the assay on BT-549 breast, 10.8%; in the assay with MDA-MB-435 melanoma, -30.7% (active); in the assay on SW-620 colon, 8.76% (active); in the assay with MCF7 breast (10 µM), 8.12% (active); in the assay on HCT-116 colon it was 11.9%. The growth in the assay on KM12 colon was 1.57% (active).
Turning to `COc1ccccc1OC(=O)Oc1ccccc1OC`, the growth in the assay on T-47D breast is 123% and 100%; in the assay with BT-549 breast, 97%; in the assay on MDA-MB-435 melanoma, 112% and 96%; with MCF7 breast (10 µM) it was 96.1% and 88.8%; in the assay on HCT-116 colon it was 99.9% and 101%; with HCC-2998 colon, 102% and 94.6%. The growth in the assay with KM12 colon is 107% and 98%.
As for `C=CCOc1ccc(N=NC(C#N)C#N)cc1`, the growth with T-47D breast was -2.81% (active); with BT-549 breast, 92.1%; in the assay on MDA-MB-435 melanoma it was 88.3%; in the assay with SW-620 colon, 40.4%; with MCF7 breast (10 µM), 22.6%; in the assay with HCT-116 colon it was 46.8%. The growth in the assay with KM12 colon was 100%.
Consider `CN(Cc1cnc2nc(N)nc(N)c2n1)c1ccc(C(=O)NC(CCC(=O)O)C(=O)O)cc1` (centres undefined), for which the growth with T-47D breast was 67.6%; in the assay with BT-549 breast, 48.4%; in the assay on MDA-MB-435 melanoma, 30.6%; with SW-620 colon, 27.5%; with MCF7 breast (10 µM) it was 24.3%; in the assay on HCT-116 colon, 20.6%. Further, in the assay on KM12 colon, the growth was 32.4%.
`CN(C)C(=O)SC1=C(c2c(Cl)cccc2Cl)C(=O)c2ccccc21`: the growth with T-47D breast was -71.9% (active); with BT-549 breast it was 87.2%; in the assay with MDA-MB-435 melanoma it was -13% (active); in the assay with SW-620 colon, -83.9% (active); with MCF7 breast (10 µM), -43.6% (active); in the assay with HCT-116 colon, -64.6% (active). Also, the growth in the assay on KM12 colon is 99.4%.
`CC(C)(C)CC(C)(C)c1ccc(OCCSC(=N)N)cc1`: the growth was 7.82% (active) with T-47D breast; 104% in the assay on BT-549 breast; 20.2% in the assay on MDA-MB-435 melanoma; -12.1% (active) in the assay on SW-620 colon; 9.08% (active) in the assay with MCF7 breast (10 µM); -12.2% (active) with HCT-116 colon. Moreover, the growth in the assay with KM12 colon was 32.8%.
In the case of `O=C(CC1(O)C(=O)Nc2c(Cl)ccc(Cl)c21)c1ccc(Cl)cc1Cl` (centres undefined), the growth is 75.5% in the assay on T-47D breast; 90.2% in the assay on BT-549 breast; 91.6% with MDA-MB-435 melanoma; 105% with SW-620 colon; 91.6% in the assay with MCF7 breast (10 µM); 89.9% in the assay on HCT-116 colon. In addition, the growth in the assay with KM12 colon is 102%.
Regarding `O=C(Nc1cccc(Br)c1)Oc1ccc(Cl)c2cccnc12`, the growth was 12.1% [100 µM] in the assay with T-47D breast; 4.77% [100 µM] (active) in the assay with BT-549 breast; 30.2% [100 µM] with MDA-MB-435 melanoma; 26.1% [100 µM] in the assay on SW-620 colon; -30.3% (active) with MCF7 breast (100 µM); 2.06% [100 µM] (active) in the assay with HCT-116 colon. Moreover, the growth in the assay on KM12 colon is 30.5% [100 µM].

(Values after PubChem BioAssay (NCI).)
